In the supplement of paper PMC11417369:
± gives the standard deviation of the averaged measurements. The full ranking holds about 25,000 sequences; the median of “ln(normalized median fluorescence intensity)” is about 10, and the highest 2% start at about 12. Many of the other results were omitted from the sample, so the highest values are more common in it than they were.

The sequences below were run on PfAP2-G AP2 domain (GST-tagged) (assay: gcPBM binding intensity (ln(normalized median fluorescence intensity)); higher = stronger DNA binding).
How it was run: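 Probes on an Agilent 4 × 180k array were primer-extended, double-stranded and 36 bp long, taken from intergenic genomic regions, with negative controls added. GST-tagged P. falciparum DNA-binding domains from E. coli, about 25 μg on average, were applied to the array for 1 h in 1× PBS containing 1% milk, 0.2 mg/ml BSA, 0.5% salmon testes DNA and 0.03% Triton X-100. Binding intensity, obtained after Alexa488 anti-GST antibody detection and a 488 nm scan, is the highest Masliner-normalised natural-log median intensity across replicate spots of either probe orientation.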

Row | Sequence | gcPBM binding intensity (ln)
1 | TATATTTTAAAATTATGTACATATATAGATAAATGT [XGTACX_site1349] | 11.3 ± 0.52
2 | GACATTTGTGAGCTTGAGCCGTCAAACCACTAAATA [CACACA_negctrl_site552] | 9.99 ± 0.028
3 | TTACATGTACAAAAGTTGCACTTCATACACTTTTAT | 11.1 ± 0.61
4 | ATAAAAATAAAAAGATGTACGTATTTTTTTTTTTTT [XGTACX_site5329] | 11.6 ± 0.91
5 | AATTAACCGTGACACACACACATATAAATATAAATA [CACACA_site7790] | 10.3 ± 0.47
6 | AAAAAAAAATCATATTGTACGTAAAAAAAAAAAAAA [XGTACX_site476] | 11.4 ± 1
7 | AAAAAAAATATATAAACACACATATTTATATACTCA [CACACA_site4984] | 9.665 ± 0.092
8 | ATATATAATATATACACACACATGTATATATAAATA [CACACA_site1968] | 9.87 ± 0.16
9 | GATTATATATGAAAATGTACAAATATATATATATAT [XGTACX_site5963] | 10.8 ± 0.28
10 | TATATATATATATGTACACACATATATACCTTTCAT [CACACA_site2679] | 11.4 ± 0.81
11 | ATTAGGCATATTTTCTGTACACAATAATAAAAAAAA [XGTACX_site3957] | 11.6 ± 0.91
12 | GTCTGCATATGGATACGTACACATATATATTAATGT [XGTACX_site2260] | 11.7 ± 0.91
13 | CATATATATTTTATTTGTACGTATAAAAAAACAAAA [XGTACX_site4253] | 11.5 ± 1.1
14 | TGACTTTGTTGAATTTGTCCTCTTAACTCATAATAT [GTGCAC_negctrl_site217] | 10.6 ± 0.48
15 | CATATTCCCCCCCACACACACACACCCATACATACC [CACACA_site2303] | 11.7 ± 0.71
16 | TATACAATATAAAATACACACGCACCCAAAAAAAAA [CACACA_site9174] | 10.6 ± 0.4
17 | TATTTGTGCCAAAAATGAAAAAGTTTGTATAAAACC [CACACA_negctrl_site1406] | 10.1 ± 0.17

Row | Sequence | gcPBM binding intensity (ln)
18 | TTATATTTTATTATGTGTACGTATATAATATAATAT [XGTACX_site6230] | 11.6 ± 0.97
19 | ATAATACCATTAATTTGTACATATATATTATATATA [XGTACX_site4345] | 10.9 ± 0.49
20 | TAAAAAAAAAGAAGCTGTACTAAAAAATTTATATTA [XGTACX_site7408] | 11.1 ± 0.81
21 | ATTTTATTTTTGTGCACACTGATAAATTGAAAAGAG [CACACA_site2948] | 10.8 ± 0.57
22 | TCTTTAATGATGTGTACACAAGAAAACATTGTTAAG [CACACA_site5299] | 11.7 ± 0.89
23 | ATATATATATAATGTGTACACACATATGTATTTATA [CACACA_site8170] | 11.7 ± 0.67
24 | GTACAGATGTAGTATGCATGTAATTATATATAAATT [TGCATGCA_site292] | 11.1 ± 0.47
25 | CTTCTTGTAAAATTTGCATGTAATTAAAAGAGAATG [TGCATGCA_site484] | 10.2 ± 0.3
26 | TTATATTTATTTATTTGTACATATTTTTTTTTATAT [XGTACX_site1669] | 11.2 ± 0.67
27 | ATACACACTTAAAAAAGTACTTAACTACATGAATTG [XGTACX_site1203] | 11.1 ± 0.59
28 | TGTATTATATATACACAAATATTTATGTGTGTGTTT [XGTACX_negctrl_site475] | 10.1 ± 0.11
29 | AAAAAAAAAATGTGCACACGCGTACACCCAAAAAAA [CACACA_site5149] | 11.7 ± 0.99
30 | ATATTATAAATATAATGTACGTTTTAATTTCATGTT [XGTACX_site3557] | 11.2 ± 0.79
31 | TGTTTCTAAAAAAAAGGTACACATATATATAATATA [XGTACX_site3217] | 11.4 ± 0.93
32 | AATAAATAAATAAATAAAACAAAGGGATTACATACA [TGCATGCA_negctrl_site513] | 9.84 ± 0.11
33 | TGTCTTTAAATTTCTCAACACACAGTTATAAAAAAT [CACACA_site8930] | 9.94 ± 0.099
34 | ACAATATAGATTAAAAGTACAAATAGTAAATTATAT [XGTACX_site3165] | 11.2 ± 0.71
